Experimental data from PubChem BioAssay.
A number with no mark means an inactive call. The source made the active and inactive calls.

assay: fission yeast growth modulation, primary screen, strain 972, OD600, 24 h, no modulator (AID 1090);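 also: basal condition with compound alone and no growth modifier present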; conditions: S. pombe 972 growth, higher = more signal, called active from +8 up or from −8 down
Also: test concentration not given here.

Compound	z-score
CCOC(=O)C[C@H]1[C@H](OC(=O)Cc2ccc3c(c2)OCO3)[C@@H](NC(=O)c2ccc(-c3ccccc3)cc2)c2cc(OCCCO)ccc2N1C(=O)c1ccc2ccccc2n1	-2.89
COCCCNC(=O)[C@@]1(Cc2ccccc2)N=C(c2ccc(OCCCO)cc2)O[C@H]1c1ccccc1	-0.475
NC(=O)[C@@H]1[C@H]2C(=O)O[C@H](c3ccccc3)[C@H](c3ccccc3)N2[C@H](c2ccc(O)cc2)[C@@]12C(=O)Nc1ccc(C#CC3(O)CCCCCC3)cc12	-0.133
COc1cc2c(cc1O)C(C1CC1)N(Cc1cc3c(cc1Br)OCO3)CC2 (stereo unspecified)	-3.12
CCCCCC1=C2CNC(CCC)(C(=O)OC)C=C2C(C)C1=O (stereo unspecified)	0.277
COc1ccc(C(O)C2C=CC3C(=O)NC(=O)C3N2Nc2ccccn2)c2ccccc12 (stereo unspecified)	-0.0861
COC(=O)C(CC#Cc1ccc2c(c1)[C@]1(C(=O)N2)[C@H](C(=O)O)[C@H]2C(=O)O[C@H](c3ccccc3)[C@H](c3ccccc3)N2[C@@H]1c1ccc(O)cc1)C(=O)OC	0.819
CC1(C)[C@@H]2CC(C(O)C3C=CC4C(=O)N(c5ccccc5)C(=O)C4N3Nc3ccccc3)=C[C@H]1C2 (stereo partly specified)	0.286
COc1ccc([Si](C)(C)[C@H]2[C@H](CCn3cc([C@H](O)c4ccccc4)nn3)O[C@@]3(C(=O)N(Cc4cccc(N5CCOC5=O)c4)c4ccccc43)[C@@H]2C)cc1	0.947
COc1cc2c(cc1O)C=[N+](Cc1cccc(OC(F)(F)F)c1)CC2	-3.24
COC(=O)[C@@]1(Cc2ccc(OC)cc2)[C@H]2c3cc(C(=O)N(C)C)n(CCN4CNCC4=O)c3C[C@H]2CN1C(=O)c1ccccc1	0.687

assay: S. cerevisiae growth modulation with rapamycin, primary screen, strain BY4716, OD600, 96 h (AID 1091); conditions: higher = more signal, called active from +8 up or from −8 down

Compound	z-score
CCOC(=O)C1=CCC(c2ccc(C)cc2)N(S(=O)(=O)c2ccc(C)cc2)C1 (stereo unspecified)	2.26
CN(C)CCCNC(=O)[C@@]1(c2ccc([N+](=O)[O-])cc2)CC(=O)N(C2CCCCC2)[C@@H]1c1ccc(CO)cc1	-1.97
CC(=O)N1Cc2ccccc2C[C@@]2(COC(c3ccc(OCCCO)cc3)=N2)C1=O	-0.965
COCCOC(=O)N1C(=O)[C@@]2(c3cc(C#CC4=CCCCC4)ccc31)[C@H](C(=O)Nc1nc3ccccc3s1)[C@H]1C(=O)O[C@H](c3ccccc3)[C@H](c3ccccc3)N1[C@@H]2c1ccc(OCCO)cc1	2.07
C=CC[C@]1(C(=O)N2CCCCC2)N=C(c2ccc(OCCCO)cc2)O[C@H]1c1ccccc1	-2.04
O=C1NCC(=O)N2[C@@H]1C[C@@H](C(=O)O)[C@H]2c1cccc(OCCO)c1	0.273
O=C1O[C@H](c2ccccc2)[C@H](c2ccccc2)N2[C@H]1[C@@H](C(=O)O)[C@]1(C(=O)Nc3ccc(C#CCCO)cc31)[C@H]2c1ccc(O)cc1	0.385
C=CCOC(=O)[C@H]1[C@@H]2C(=O)O[C@@H](c3ccccc3)[C@@H](c3ccccc3)N2[C@@H](c2ccc(OCCOC(=O)[C@@H]3C[C@@H]4C(=O)N[C@@H](CCCCN(C)C)C(=O)N4[C@@H]3c3ccc(O)cc3)cc2)[C@]12C(=O)Nc1ccc(I)cc12	1.52
CC(C)(C)OC(=O)CC[C@]12N=C(c3ccc(OCCCO)cc3)O[C@H]1c1ccccc1N(CCS(=O)(=O)c1ccccc1)C2=O	0.246
CN(C)C(=O)[C@@]1(Cc2ccccc2CN=[N+]=[N-])N=C(c2ccc(OCCCO)cc2)O[C@H]1c1ccccc1	34.7 (active)
COc1cc2c(cc1OC)CN(C(=O)[C@H]1[C@@H]3C(=O)O[C@@H](c4ccccc4)[C@@H](c4ccccc4)N3[C@@H](c3ccc(O)cc3)[C@]13C(=O)Nc1ccc(C#CC4=CCCCC4)cc13)CC2	0.563
CN1C(=O)C2C=CC(C(O)c3cc(C(F)(F)F)cc(C(F)(F)F)c3)N(N3CCCCC3)C2C1=O (stereo unspecified)	1.63
COCC(=C=CC[C@H](O)c1ccccc1OCCO)C[C@H](O)c1cc(Cl)cc(Cl)c1O	-4.61
CCCN1C(=O)[C@]2(CCS(=O)(=O)c3ccccc3)N=C(c3ccc(OCCCO)cc3)O[C@@H]2c2ccccc21	2.82
COc1cc2c(cc1OC)CN(C(=O)[C@H]1[C@@H]3C(=O)O[C@@H](c4ccccc4)[C@@H](c4ccccc4)N3[C@@H](c3ccc(O)cc3)[C@]13C(=O)Nc1ccc(C#CCNC(N)=O)cc13)CC2	0.518
CN(C)CCCNC(=O)[C@@]1(C)c2ccccc2C(=O)N(Cc2cc(F)cc(C(F)(F)F)c2)[C@H]1c1ccc(CO)cc1	-2.02
O=C1C2C=CC(C(O)C3CCCCC3)N(Nc3ccc([N+](=O)[O-])cc3)C2C(=O)N1c1ccccc1 (stereo unspecified)	3.55
O=C1OCCC/C=C\[C@H]2OC34C=CCN(c5ccc6ccccc6c5)C(=O)[C@H]3N(CCCCCCO)C(=O)[C@@H]4C12 (stereo partly specified)	-0.533

Compound	z-score
COCCOC(=O)N1C(=O)[C@@]2(c3cc(C#CCNC(N)=O)ccc31)[C@H](C(=O)NC[C@H](O)c1ccccc1)[C@H]1C(=O)O[C@H](c3ccccc3)[C@H](c3ccccc3)N1[C@@H]2c1ccccc1OCCO	3.45
CC(C)(C)OC(=O)CC[C@@]12N=C(c3ccc(OCCCO)cc3)O[C@@H]1c1ccccc1N(CCS(=O)(=O)c1ccccc1)C2=O	0.0825
COC(=O)[C@@]1(Cc2ccc(F)cc2)[C@H]2c3cc(C(=O)N4CCCC4)n(Cc4cc(C)n(C)n4)c3C[C@H]2CN1C(=O)c1ccccc1	1.2
COC(=O)c1c(CC[C@@H](CO)NC(=O)N2CCC[C@H]2Cn2cc(-c3ccccn3)nn2)oc(C(C)=O)c1C(=O)OC	-1.46
CCOC(=O)[C@H]1CC=C2CC1C(=O)N1CCC[C@@H]1[C@@H]2O[Si](C)(C)C(C)(C)C (stereo partly specified)	-1.8
C=CCC(OC(C)=O)[C@@H]1[C@@H](N(Cc2ccc(-c3ccccc3)cc2)C(=O)Cc2ccc(F)cc2)c2cc(OCCCO)ccc2N1C(=O)c1ccc(-c2ccccc2)cc1 (stereo partly specified)	-0.694
CCOC(=O)C[C@H]1[C@H](OC(=O)Cc2ccc3c(c2)OCO3)[C@@H](NC(=O)c2ccc(-c3ccccc3)cc2)c2cc(OCCCO)ccc2N1C(=O)c1ccc2ccccc2n1	-1.13
COCCCNC(=O)[C@@]1(Cc2ccccc2)N=C(c2ccc(OCCCO)cc2)O[C@H]1c1ccccc1	-1.74
NC(=O)[C@@H]1[C@H]2C(=O)O[C@H](c3ccccc3)[C@H](c3ccccc3)N2[C@H](c2ccc(O)cc2)[C@@]12C(=O)Nc1ccc(C#CC3(O)CCCCCC3)cc12	0.639
COc1cc2c(cc1O)C(C1CC1)N(Cc1cc3c(cc1Br)OCO3)CC2 (stereo unspecified)	-0.24
CCCCCC1=C2CNC(CCC)(C(=O)OC)C=C2C(C)C1=O (stereo unspecified)	0.573
COc1ccc(C(O)C2C=CC3C(=O)NC(=O)C3N2Nc2ccccn2)c2ccccc12 (stereo unspecified)	0.188
COC(=O)C(CC#Cc1ccc2c(c1)[C@]1(C(=O)N2)[C@H](C(=O)O)[C@H]2C(=O)O[C@H](c3ccccc3)[C@H](c3ccccc3)N2[C@@H]1c1ccc(O)cc1)C(=O)OC	-0.567
CC1(C)[C@@H]2CC(C(O)C3C=CC4C(=O)N(c5ccccc5)C(=O)C4N3Nc3ccccc3)=C[C@H]1C2 (stereo partly specified)	-0.136
COc1ccc([Si](C)(C)[C@H]2[C@H](CCn3cc([C@H](O)c4ccccc4)nn3)O[C@@]3(C(=O)N(Cc4cccc(N5CCOC5=O)c4)c4ccccc43)[C@@H]2C)cc1	1.95
COc1cc2c(cc1O)C=[N+](Cc1cccc(OC(F)(F)F)c1)CC2	-1.98
COC(=O)[C@@]1(Cc2ccc(OC)cc2)[C@H]2c3cc(C(=O)N(C)C)n(CCN4CNCC4=O)c3C[C@H]2CN1C(=O)c1ccccc1	-0.567
